This is an account of results in PubChem BioAssay (NCI).

Molecules are shown by their SMILES. Compounds without any hit were thinned out: in the full panel of roughly 83,000, 20% have a hit.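 48-hour exposure, single concentration, 96-well plates; percent growth endpoint where 0 means no net growth. Active: below 10.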 A number with no mark means an inactive call. Activity calls are given as the source filed them.

Test systems include DU-145 prostate; MALME-3M melanoma; MDA-MB-231 breast; RXF 393 renal; SF-268 CNS; SF-295 CNS; SF-539 CNS; UACC-257 melanoma; HCT-15 colon; HT29 colon; SNB-75 CNS; SNB-19 CNS; U251 CNS; PC-3 prostate; SK-MEL-5 melanoma; UACC-62 melanoma; LOX IMVI melanoma; SK-MEL-28 melanoma; K-562 leukemia; M14 melanoma.
Holding throughout (assay): NCI-60 one-dose screen, 48 h (100 = growth as untreated, 0 = no growth, -100 = all killed)
Settings in all cases: 10 µM unless noted

Consider `O=c1oc2ccc(Cl)cc2cc1-c1cs/c(=N/N=C\c2ccc(Cl)cc2)n1/N=C/c1ccc(Cl)cc1`, for which the growth is 108% in the assay with DU-145 prostate; 98.9% in the assay with MALME-3M melanoma; 101% with MDA-MB-231 breast; 113% in the assay on RXF 393 renal; 104% in the assay on SF-268 CNS; 108% with SF-295 CNS. Besides, the growth with SF-539 CNS was 107%; in the assay on UACC-257 melanoma, 95.1%; in the assay on HCT-15 colon it was 105%; with HT29 colon, 91.8%; in the assay with SNB-75 CNS, 123%; in the assay on SNB-19 CNS, 98.4%. For the same molecule, the growth was 102% in the assay on U251 CNS; 99.4% with PC-3 prostate; 104% in the assay with SK-MEL-5 melanoma; 93.8% in the assay with UACC-62 melanoma; 110% in the assay on LOX IMVI melanoma; 110% with SK-MEL-28 melanoma.

With `Cc1c(C)c2c(c(C)c1NC(=O)/C=C\C(=O)O)CCC(C)(CCCC(C)CCCC(C)CCCC(C)C)O2` (stereo not drawn), the growth in the assay with DU-145 prostate is 80.2%; in the assay on K-562 leukemia, 71.9%; in the assay on MDA-MB-231 breast, 70.9%; in the assay on RXF 393 renal, -93% (active); with SF-268 CNS, 53.9%; in the assay with SF-295 CNS, 66.3%. The growth in the assay on SF-539 CNS is 8.15% (active); in the assay on UACC-257 melanoma, 20.5%; with M14 melanoma, 20.7%; in the assay on HCT-15 colon, 2.82% (active); in the assay with HT29 colon, 20.7%; in the assay with SNB-75 CNS, 33.2%. The growth in the assay on SNB-19 CNS is 78.1%; with U251 CNS it was 60.2%; in the assay with PC-3 prostate, 16.6%; with SK-MEL-5 melanoma, -97.7% (active); in the assay on UACC-62 melanoma, 22.8%; in the assay on SK-MEL-28 melanoma, -10.6% (active).

In the case of `CO/C(=C1/NC(=O)C(Cc2ccc(O)c(Br)c2)N(C)C(=O)C(C)NC(=O)CCC/C=C(\C)CCC(C)OC1=O)c1ccccc1` (stereo not drawn), the growth with DU-145 prostate was -17.3% (active); with K-562 leukemia, 6.13% (active); in the assay on MDA-MB-231 breast it was -31.3% (active); with RXF 393 renal, -79.5% (active); in the assay on SF-268 CNS, -43.6% (active); in the assay on SF-295 CNS it was -65.3% (active). The growth in the assay on SF-539 CNS is -52.3% (active); in the assay with UACC-257 melanoma, -54% (active); in the assay with HCT-15 colon, 3.37% (active); with HT29 colon it was 5.97% (active); in the assay with SNB-75 CNS it was -94.2% (active); in the assay on SNB-19 CNS, -4.37% (active). Besides, the growth in the assay with U251 CNS was -36.8% (active); in the assay on PC-3 prostate, -9.06% (active); in the assay on SK-MEL-5 melanoma, -67.6% (active); in the assay with UACC-62 melanoma, 9.3% (active); in the assay with LOX IMVI melanoma, -34.2% (active); in the assay on SK-MEL-28 melanoma, -25.8% (active).

For the molecule `O=[N+]([O-])c1ccc(-c2cc3c(Nc4ccc(Cl)c(C(F)(F)F)c4)ncnc3s2)cc1`, the growth with DU-145 prostate was 23%; in the assay on MALME-3M melanoma, -22.8% (active); with MDA-MB-231 breast, 5.95% (active); in the assay with RXF 393 renal, 5.99% (active); with SF-268 CNS it was 24.3%; in the assay on SF-295 CNS, -6.39% (active). Moreover, the growth with SF-539 CNS was 14.9%; in the assay with UACC-257 melanoma, -18.6% (active); in the assay on M14 melanoma it was 19.4%; in the assay with HCT-15 colon, 10.2%; with HT29 colon, 3.89% (active); with SNB-75 CNS it was 16.4%. Further, the growth in the assay on SNB-19 CNS was 12.1%; in the assay on U251 CNS it was 8.85% (active); in the assay with PC-3 prostate, 11.5%; with SK-MEL-5 melanoma it was -42.5% (active); in the assay on UACC-62 melanoma it was -1.39% (active); in the assay on LOX IMVI melanoma, 6.09% (active). The growth with SK-MEL-28 melanoma was 20.1%.

Turning to `O=[N+]([O-])c1ccccc1C(O)Cc1ccc2ccccc2n1` (stereo not drawn), the growth in the assay with K-562 leukemia was 108%; in the assay on MALME-3M melanoma it was 89.6%; with MDA-MB-231 breast it was 68.3%; with RXF 393 renal, 91.2%; with SF-268 CNS it was 93.1%; with SF-295 CNS it was 103%. Further, the growth with SF-539 CNS was 98.4%; in the assay on UACC-257 melanoma, 93.3%; in the assay on M14 melanoma, 90%; in the assay on HCT-15 colon it was 105%; in the assay on HT29 colon, 112%; with SNB-75 CNS, 85.8%. In addition, the growth is 101% in the assay with SNB-19 CNS; 96.9% with U251 CNS; 95.5% in the assay with PC-3 prostate; 89.9% in the assay on SK-MEL-5 melanoma; 82.6% in the assay with UACC-62 melanoma; 93% in the assay with LOX IMVI melanoma. The growth in the assay with SK-MEL-28 melanoma was 92.9%.

As to `O=C1c2ccccc2C2(c3ccc(O)cc3)c3ccccc3Oc3cccc1c32` (stereo not drawn), the growth in the assay on K-562 leukemia was 19.8%; in the assay on MALME-3M melanoma, 66.4%; in the assay with MDA-MB-231 breast, 21.8%; with RXF 393 renal it was 11%; in the assay on SF-268 CNS, 40.3%; in the assay on SF-295 CNS, 21.3%. Besides, the growth is -1.29% (active) in the assay on SF-539 CNS; 48% in the assay with UACC-257 melanoma; 0.454% (active) in the assay on M14 melanoma; 25.9% in the assay with HCT-15 colon; 42.2% with SNB-75 CNS; 35.6% in the assay with SNB-19 CNS. Moreover, the growth in the assay with U251 CNS was 15.5%; in the assay with PC-3 prostate, 21.6%; in the assay with SK-MEL-5 melanoma it was 16.9%; in the assay with UACC-62 melanoma, 30.8%; in the assay on LOX IMVI melanoma, 28.3%; with SK-MEL-28 melanoma, 51.9%.

With `Nc1c(-c2nc3ccc(Br)cc3c(=O)[nH]2)nnn1-c1ccccc1`, the growth in the assay with DU-145 prostate is 62.3%; in the assay with MALME-3M melanoma it was 86.8%; in the assay with MDA-MB-231 breast, 82.2%; in the assay on RXF 393 renal it was 103%; with SF-268 CNS, 60%; in the assay on SF-295 CNS it was 68%. In addition, the growth in the assay on SF-539 CNS is 90.9%; in the assay on UACC-257 melanoma it was 95.9%; in the assay on HCT-15 colon it was 79%; in the assay on SNB-75 CNS, 79.5%; with SNB-19 CNS it was 70.6%; in the assay with U251 CNS, 38.6%. For the same molecule, the growth in the assay on PC-3 prostate is 73.4%; in the assay with SK-MEL-5 melanoma, 102%; in the assay with UACC-62 melanoma it was 93.9%; in the assay on LOX IMVI melanoma, 80.4%; in the assay on SK-MEL-28 melanoma it was 96.2%.

As to `CCOC(=O)c1nnn(C(Cc2ccccc2Cl)C(=O)OCC)c1C` (stereo not drawn), the growth is 109% with DU-145 prostate; 117% with MALME-3M melanoma; 104% in the assay on MDA-MB-231 breast; 109% in the assay with RXF 393 renal; 111% in the assay with SF-268 CNS; 111% with SF-295 CNS. For the same molecule, the growth with SF-539 CNS was 107%; with UACC-257 melanoma, 83.6%; with HCT-15 colon it was 107%; in the assay with SNB-75 CNS, 89.5%; with SNB-19 CNS, 104%; in the assay on U251 CNS, 96.1%. Moreover, the growth is 94% in the assay on PC-3 prostate; 101% in the assay with SK-MEL-5 melanoma; 99.9% with UACC-62 melanoma; 104% in the assay with LOX IMVI melanoma; 111% in the assay with SK-MEL-28 melanoma.

`CCOC(=O)C(=CNc1ccccc1[N+](=O)[O-])C(=O)OCC`: the growth in the assay with K-562 leukemia is 96.7%; with MALME-3M melanoma it was 115%; with MDA-MB-231 breast, 98.6%; in the assay with RXF 393 renal, 104%; in the assay on SF-268 CNS, 105%; in the assay with SF-295 CNS, 98.6%. Moreover, the growth in the assay on SF-539 CNS is 97.7%; in the assay on UACC-257 melanoma, 94.2%; in the assay on M14 melanoma, 118%; in the assay on HCT-15 colon it was 108%; in the assay with HT29 colon, 92.6%; in the assay with SNB-75 CNS it was 97%. For the same molecule, the growth with SNB-19 CNS was 91.2%; in the assay on U251 CNS it was 92.6%; with PC-3 prostate, 95.7%; in the assay with SK-MEL-5 melanoma, 86.4%; in the assay on UACC-62 melanoma it was 84.4%; in the assay on LOX IMVI melanoma it was 99.9%. Further, in the assay on SK-MEL-28 melanoma, the growth was 102%.
